Screening results from PubChem BioAssay.
An excerpt weighted towards active compounds, which were near 7.5% of everything screened.
HCV inh = inhibitors of hepatitis C virus infection. Huh7.5.1 HCVcc-Cre infection, luciferase reporter, 44 h. hit rate 3.4% among 340,000. Potency, µM (series often up to 41.8 µM), hits mostly inhibitors. AID 651820
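After 44 h co-culture of compound, cells and HCVcc-Cre (~0.5 moi), substrate is added for 15 min at room temperature and luciferase measured over 15 sec. Cells were seeded at 1,000/well and pre-cultured 4 h.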
HCMV inh = inhibitors of human cytomegalovirus | activity change, negative = inhibition, % at 57.5 µM | HFF cells, HCMV-luciferase reporter, 72 h; active compounds read low | AID 1259415 | hit rate 4.5% among 410,000; in the data active = activity change below about -60%; inconclusive = no clear call, values can overlap the other calls; inactive = above about -39%
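Compounds were evaluated in HFFs infected with an HCMV luciferase reporter virus (MOI 1 PFU/cell). Luciferase in lysates collected 72 h post infection served as the replication measure.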
FBPA Giardia inh = blocks Giardia fructose-bisphosphate aldolase activity; purified Giardia FBPA; Potency, µM (doses to about 59.6 µM), hits mostly inhibitors; hit rate 0.71% among 290,000; AID 2451; note: nearly all actives have a fitted effect of over 55% in size
Target sequence (A8B2U2 whole entry, looked up): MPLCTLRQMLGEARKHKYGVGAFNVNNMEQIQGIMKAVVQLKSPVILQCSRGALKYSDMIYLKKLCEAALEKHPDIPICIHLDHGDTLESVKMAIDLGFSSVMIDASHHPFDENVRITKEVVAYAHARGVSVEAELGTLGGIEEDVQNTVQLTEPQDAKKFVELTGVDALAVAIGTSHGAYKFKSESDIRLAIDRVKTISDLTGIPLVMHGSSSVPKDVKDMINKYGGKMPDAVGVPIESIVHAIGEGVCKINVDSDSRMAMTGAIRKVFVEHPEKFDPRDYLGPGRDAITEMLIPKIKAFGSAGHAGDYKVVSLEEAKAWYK
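Giardia FBPA (40 nM reagent) was preincubated 10 min at RT with compound (up to 57.5 uM final), then substrate plus GAPDH/TPI/NAD/arsenate coupling system with diaphorase/resazurin was added; resorufin fluorescence (525/598 nm) was read after 20 min.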
FMDV inh = antivirals against foot and mouth disease virus; FMDV antiviral cell-based qHTS; Potency, µM (highest dose often 57.9 µM), hits mostly inhibitors; AID 1159524; hit rate 1.2% among 410,000; calls by dose curve; tested in HEK293T cells; note: read-out not given here; nearly all actives have a fitted effect of over 45% in size
VACV Venus inh = inhibitors of vaccinia virus (Venus reporter). Vaccinia virus Venus reporter expression, fluorescence. Potency, µM (top dose mostly 36.5 µM), usual class: inhibitors. hit rate 0.46% among 330,000. AID 720580; calls by dose curve; tested in A549 cells; note: nearly all actives have a fitted effect of over 30% in size
Vaccinia mCherry = vaccinia inhibition (mCherry reporter); hit rate 0.63% among 310,000; Vaccinia virus mCherry reporter infection, fluorescence; Potency, µM (titrated, usually from 36.5 µM), actives largely listed as inhibitors; calls by dose curve; tested in A549 cells; note: nearly all actives have a fitted effect of over 35% in size
Numbers stand for hits; i = inactive; ? = inconclusive; nt = not tested or not shown; [ ] = dose if it differs, or a comment. Unless noted, calls come from the whole dose curve; as a rule, active = well fitted curve in the direction sought with a large enough effect; inconclusive = small, poorly fitted or top-dose-only effect, or another doubt; inactive = no such curve, though single readings can be large; an effect the other way counts as inactive or inconclusive.

SMILES	HCV inh	HCMV inh	FBPA Giardia inh	FMDV inh	VACV Venus inh	Vaccinia mCherry
CC1CCN(c2ccc(C(=O)Nc3ccc4c(c3)OCO4)cc2[N+](=O)[O-])CC1	4.47µM	-60.8	i	i	i	i
CC(=O)N1C[C@@H](CO)[C@@H](N(C)C(=O)C2CCCCC2)C[C@H]1c1ccccc1	nt	i	nt	i	i	i
COc1ccc(-n2c(CNC(=O)c3cccc(OC)c3OC)nnc2SC)cc1	nt	nt	nt	i	i	i
CN1CCC(OC2c3ccccc3CCc3ccccc32)CC1	nt	?	nt	i	i	i
O=C(Nc1ccc(N2CCN(C(=O)c3cccs3)CC2)c(Cl)c1)c1ccco1	?	i	i	i	nt	nt
CC(C)COC(=O)c1ccccc1C(=O)OCC(C)C	i	i	i	i	i	i
O=C1N/C(=C\c2ccccc2)c2ccccc21	7.1µM	i	i	i	i	i
CCOC(=O)c1c(-c2ccccc2)csc1NC(=O)CSc1nc(N)cc(N)n1	12.6µM	-66.6	i	17.8µM	?	i
COc1ccc(-c2c[n+]3c(n2-c2ccccc2)SCC3)cc1	?	-80	i	i	i	i
S=C(S)O[C@@H]1C[C@@H]2C[C@H]1[C@@H]1CCC[C@H]21	nt	nt	?	i	nt	nt
Cc1cc(=O)c2ccccc2n1Cc1ccccc1	12.6µM	-69.8	i	?	i	i
Cc1ccc(CNc2nc(NCC3CC3)nc3ccsc23)c(C)c1	nt	-77	nt	?	i	i
COc1cc(CNC(C)c2ccccc2)cc(Cl)c1OCC(=O)Nc1ccccc1 (stereo not given)	11.2µM	i	i	?	?	?
COc1ccc(CN2CCCC(n3cc(C(=O)NC4CCCC4)nn3)C2)c2ccccc12 (stereo not given)	nt	nt	nt	i	i	i
O=[N+]([O-])c1cnn(-c2nc(-c3cccs3)cc(C(F)(F)F)n2)c1	i	-99	i	i	i	i
O=C(CCCN1C(=O)/C(=C/c2ccccc2Cl)SC1=S)NNC(=O)c1ccccc1Cl	i	-87.8	i	?	?	11.2µM
CC(C)NC(=O)N(C)C[C@H]1OCCCC[C@@H](C)Oc2ccc(N(C)C)cc2C(=O)N([C@H](C)CO)C[C@@H]1C	nt	i	nt	?	i	i
COc1ccc(Nc2cc(C(=O)N3CCc4ccccc4C3)c3ccccc3n2)c(OC)c1	10µM	i	i	i	nt	nt
CC[C@@]1(c2ccccc2OC)ON(c2ccccc2C(F)(F)F)C1=O	?	?	nt	32µM	?	?
CCCCC/C=C\C/C=C\C/C=C\C/C=C\CCCCCC(=O)NCC(=O)O	nt	nt	i	nt	nt	nt
CC(C)(C)NC(=O)CSc1nc2ccc(NC(=O)CSc3nnc(N)s3)cc2s1	13µM	i	i	28µM	i	i
O=C(COC(=O)c1cc(=O)c2ccccc2o1)NCc1ccc(Cl)cc1	nt	i	nt	i	i	i
CCc1ccc(C(O)(CC(C)C)C(CN2CCOCC2)c2ccccc2)cc1 (stereo not given)	?	-90	i	?	nt	nt
CN1CCN(Cc2cc(COCc3ccccc3)c3cccnc3c2O)CC1	3.16µM	?	i	i	?	28.2µM
CN(C)S(=O)(=O)Oc1cccc(C(=O)Nc2cccc(Cl)c2)c1	8.91µM	i	i	i	nt	nt
SMILES	HCV inh	HCMV inh	FBPA Giardia inh	FMDV inh	VACV Venus inh	Vaccinia mCherry
O=C(NC(c1ccccc1)c1ccc2ccccc2n1)C1CCN(CCOc2ccc(Cl)cc2)CC1 (stereo not given)	nt	i	nt	31.6µM	10µM	?
O=C1C(=NO)CCc2ccccc21	?	i	nt	?	i	i
CCOC(=O)c1ccc(Nc2nc(=O)c3cccnc3s2)cc1	nt	?	i	i	i	10µM
CCN1C(=O)[C@H]2[C@H]3[C@H](O)[C@H](O)C/C(=N/NC(=O)OCc4ccc(OC)cc4)[C@H]3CC[C@@H]2C1=O	nt	nt	i[12.9 µM]	nt	nt	nt
COc1ccc(Cl)cc1NC(=O)CN(C)C(=O)c1ccc(-n2nc(C)cc2C)cc1	?	i	nt	?	nt	nt
COc1cccc(-n2c(CN3CCN(c4ccccc4)CC3)nc3ccc([N+](=O)[O-])cc3c2=O)c1	i	i	i	i	i	i
Cc1ccc(Nc2nc(N3CCOCC3)nc(N3CCOCC3)n2)cc1	?	-65	i	i	i	i
COc1cc(C(=O)OCc2cccc(S(=O)(=O)N3CCOCC3)c2)ccc1OCC(C)C	10µM	i	nt	i	nt	nt
Cc1oc(-c2ccccc2)nc1CSc1nnc(C)n2c1cc1sccc12	nt	i	nt	i	i	i
Cc1cc(C(=O)CSc2ccc(F)cc2)cc(C)c1OC(=S)N(C)C	?	-92.2	i	0.794µM	i	nt
Cc1cccc2c1-c1sc(C(=O)N3CCN(c4ccccc4)CC3)cc1CO2	nt	i	nt	i	i	i
O=C(CSc1nnnn1C1CC1)Nc1cccc(S(=O)(=O)N2CCCC2)c1	i	-75	nt	i	i	i
C[C@]12CCCC3=CC(=O)C=CC31OCC2 (stereo not given in full)	nt	i	nt	nt	nt	nt
COc1cc(C)ccc1NC(=O)Cc1csc(NC(=O)Nc2ccccc2OC)n1	8.91µM	i	nt	?	i	i
Cc1ccc(-c2c[n+]3c(n2-c2ccccc2)SCC3)cc1	?	-73	i	?	nt	nt
CN1CCCC1CCNS(=O)(=O)c1ccc(Br)cc1 (stereo not given)	10µM	i	i	i	i	nt
CCOC(=O)C1(Cc2cccc(Cl)c2)CCCN(C(=O)c2cccc(C)n2)C1 (stereo not given)	17.8µM	i	i	i	i	i
Cc1ccc(S(=O)(=O)N2CCN(c3nc(-c4ccc(C)s4)nc4ccccc34)CC2)cc1	nt	nt	nt	nt	i	i
CCOC1=C2[C@H](c3ccccc3)N(S(=O)(=O)c3ccc(C)cc3)C(C(C)(C)C)[C@H]2C(C#N)(C#N)C(C#N)(C#N)C1 (stereo not given in full)	nt	-100	nt	?	i	i
COc1ccccc1C(=O)COC(=O)c1c(-c2ccccc2)noc1C	?	i	nt	i	i	i
CCN(C(=O)c1ccc(N2CC3CC(C2)c2cccc(=O)n2C3)c(NC(=O)c2ccncc2)c1)c1cccc(C)c1 (stereo not given)	i	-74.5	nt	i	nt	nt
CCOc1cc(N2CCOCC2)c(OCC)cc1NC(=O)Cc1cccc(OC)c1	i	i	i	i	i	nt
CCc1ccc(C(O)(c2ccccc2OC)C(CN2CCOCC2)c2ccccc2)cc1 (stereo not given)	i	?	i	i	i	i
NC(=O)CSc1nnc(-c2ccc(S(=O)(=O)N3CCCC3)cc2)o1	i	i	i	nt	3.16µM	?
COc1ccccc1NC(=O)c1nc(S(=O)(=O)Cc2ccccc2)ncc1Cl	?	-112.8	nt	28.2µM	?	i
SMILES	HCV inh	HCMV inh	FBPA Giardia inh	FMDV inh	VACV Venus inh	Vaccinia mCherry
CC1CN(C(=O)c2ccc(OC3CCN(Cc4ccccn4)CC3)cc2)CCN1C (stereo not given)	i	i	i	i	i	i
COc1cccc(-c2sc3ccccc3c2-c2ccc(OCCN3CCCC3)cc2)c1	?	i	nt	?	13µM	?
Cc1ccc(-n2c(-c3ccco3)nc3c(cnn3-c3ccccc3Cl)c2=O)cc1	nt	i	nt	i	i	i
CC(=NNC(=O)c1ccncc1)c1ccccc1O	4.47µM	-98.4	nt	i	?	1.12µM
COc1cc(/C=N/NC(=O)c2cccc([N+](=O)[O-])c2)cc(OC)c1O	i	i	i	i	i	i
CCN(CC)CCNC(=O)C1(O)c2cc(Br)ccc2NC(=O)N1c1c(F)cccc1F (stereo not given)	i	i	i	i	nt	nt
COc1ccc(NC(=O)c2nc[nH]c2C(=O)N2CCN(c3ccccc3)CC2)cc1	i	-72	i	i	i	i
